# AmpC inh detg: inhibitors of E. coli AmpC beta-lactamase with detergent; P00811; AmpC hydrolysis of nitrocefin, absorbance 480 nm, 0.01% Triton; Potency, µM (series often up to 114 µM), hits mostly inhibitors; 370,000 compounds, 0.041% hits; also: nearly all actives have a fitted effect of over 25% in size
# Target sequence (P00811 whole entry, looked up): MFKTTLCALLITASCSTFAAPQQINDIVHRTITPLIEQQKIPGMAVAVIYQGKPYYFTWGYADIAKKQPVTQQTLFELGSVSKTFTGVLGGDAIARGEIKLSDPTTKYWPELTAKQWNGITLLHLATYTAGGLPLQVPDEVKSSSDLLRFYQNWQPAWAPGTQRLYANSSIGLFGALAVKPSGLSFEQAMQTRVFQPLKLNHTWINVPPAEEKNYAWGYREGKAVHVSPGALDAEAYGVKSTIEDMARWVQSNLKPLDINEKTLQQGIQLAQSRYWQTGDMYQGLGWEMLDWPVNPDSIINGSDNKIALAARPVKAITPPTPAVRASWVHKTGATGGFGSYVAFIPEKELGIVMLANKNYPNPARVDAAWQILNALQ
#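 AmpC (5.3 nM in the dispensed reagent) in 20 mM phosphate pH 7.0 with 0.01% (detergent screen) or 0.0001% Triton X-100 was preincubated with compounds for 15 min at room temperature. Nitrocefin was then added from an 800 uM solution, and hydrolysis was followed at 480 nm.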
# Pf growth 48h: inhibits P. falciparum growth in the first generation, 48 h | AID 504832 | 310,000 compounds, 5.9% hits | Potency, µM (series often up to 28.7 µM), hits mostly inhibitors | P. falciparum luciferase growth in erythrocytes, 48 h
#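 Luciferase-expressing P. falciparum in infected erythrocytes (2% hematocrit, 0.1% parasitemia final) in RPMI 1640/0.5% Albumax were exposed to compound for 48 hours at 37 C, 5% CO2; growth read as luminescence.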
# SARS PLP yeast: blocks SARS-CoV papain-like protease in a yeast assay; 330,000 compounds, 0.19% hits; S. cerevisiae expressing SARS-CoV PLpro, growth rescue; Potency, µM (highest dose often 32.9 µM), actives largely listed as activators; calls by dose curve; also: nearly all actives have a fitted effect of over 55% in size
# Pf growth 96h: inhibits malaria parasite growth, 96 h | P. falciparum luciferase reporter growth, 96 h | Potency, µM (titrated, usually from 28.7 µM), most hits filed as inhibitors | 320,000 compounds, 6.9% hits | AID 504834
#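 P. falciparum expressing integrated firefly luciferase grown in erythrocytes (2% hematocrit, 0.05% parasitemia final) with compounds for 96 hours at 37 C, 5% CO2. Growth inhibition read as loss of luminescence after adding luciferase detection reagent.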
# Sm TGR block: blocks Schistosoma mansoni thioredoxin glutathione reductase. Q962Y6. purified TGR, DTNB reduction, TNB absorbance 405 nm. Potency, µM (top dose mostly 114 µM), usual class: inhibitors. 360,000 compounds, 3% hits; also: nearly all actives have a fitted effect of over 60% in size
#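 TGR 20 nM + NADPH 100 uM (dispensed conc.), cpd preinc 15 min RT; start with NADPH (500 uM addition) then DTNB (15 mM addition). Kinetic TNB absorbance, 405 nm filter. Four-parameter Hill fit across titration.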
# AmpC inh no detg: inhibitors of E. coli AmpC beta-lactamase without detergent. P00811. AmpC nitrocefin hydrolysis, absorbance 480 nm, 0.0001% Triton. Potency, µM (series often up to 57.1 µM), actives largely listed as inhibitors. 330,000 compounds, 0.52% hits; also: nearly all actives have a fitted effect of over 20% in size
#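 AmpC (5.3 nM in the dispensed reagent) in 20 mM phosphate pH 7.0 with 0.01% (detergent screen) or 0.0001% Triton X-100 was preincubated with compounds for 15 min at room temperature. Nitrocefin was then added from an 800 uM solution, and hydrolysis was followed at 480 nm.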
# Numbers stand for hits; - = inactive; ? = inconclusive; . = no result shown; [ ] = another dose, or the depositor's remark. The list is not random: actives were taken first. Their share in the collection is about 12%. Unless noted, calls follow the shape of the dose curve; as a rule, active = well fitted curve in the direction sought with a large enough effect; inconclusive = small, poorly fitted or top-dose-only effect, or another doubt; inactive = no such curve, though single readings can be large; an effect the other way counts as inactive or inconclusive.
SMILES,AmpC inh detg,Pf growth 48h,SARS PLP yeast,Pf growth 96h,Sm TGR block,AmpC inh no detg
CC1CCCCC1NC(=O)c1cn(C)c2ccc(S(=O)(=O)N3CCCC3)cc2c1=O (stereo not drawn),-,8.3µM,-,-,-,-
CCCOc1ccc(C(=O)Nc2ccc3oc(-c4ccncc4)nc3c2)cc1,-,.,.,.,-,.
CC1CN(C(=O)NCc2ccccc2)c2cc(Cl)ccc2O1 (stereo not drawn),-,-,-,2.6µM,-,-
COc1ccc(NC(=O)CN(C)C(=O)c2ccc3ccccc3c2)cc1,-,-,-,-,-,-
CSC1=N/C(=C\c2ccc(C)o2)C(=O)S1,-,.,-,-,-[11.4 µM],-
CN(Cc1ccccc1)S(=O)(=O)c1ccc(OCC(=O)NCc2ccncc2)cc1,-,4.7µM,-,-,-,-
CC1O[C@@H](O[C@H](C)CC[C@@H](C)O)C(O)C[C@H]1O (stereo partly drawn),?,-,-,-,-,-
CCOC(=O)c1cc2c(=O)n3ccccc3nc2n(C(C)C)c1=NC(=O)c1c(-c2c(F)cccc2Cl)noc1C,?,3.7µM,-,?,-,-
Oc1ccc(Nc2ccnc3cc(Cl)ccc23)cc1,-,1µM,-,1.9µM,-,-
COc1cccc(NC(=O)CSc2nc3ccccc3c3nc4ccccc4n23)c1,?,13µM,-,-,-,-
COc1cccc(N2C(=O)NC(=O)/C(=C/c3ccc([N+](=O)[O-])s3)C2=O)c1,-,-,-,-,7.94µM,-
Fc1ccccc1N1CCN(CCCc2ccccc2)CC1,-,-,-,11.7µM,-,-
COc1ccc(NC(=O)c2ccc(S(=O)(=O)N3CC(C)OC(C)C3)cc2)cc1 (stereo not drawn),.,.,-,.,.,-
CC(C)(C)CN1C(N)=NC[C@H]1Cc1ccc(O)cc1,-,?,-,4.7µM,-,-
CCCCCn1c(=NC(=O)c2ccco2)c(C(=O)OCC)cc2c(=O)n3ccccc3nc21,?,-,-,15µM,?,-
CCOC(=O)c1sc2nc(CSc3ccccc3)nc(N3CCCN(C)CC3)c2c1C,-,?,-,?,-,-
COc1cc(NC(=O)c2cccs2)cc(OC)c1,-,-,-,10.4µM,-,?
O=C(N/N=C/c1cc(Br)c(O)c(Br)c1O)c1cccnc1,-,10µM,-,-,?,-
CC(C)(C)OC(=O)N1CCC(CC2CC(c3ccccc3)=NO2)(C(=O)NCc2ccccc2)CC1 (stereo not drawn),-,0.262µM,-,?,-,-
COc1ccc(C(=O)N/N=C(\Cc2ncc[nH]2)c2ccccc2)cc1,-,3.3µM,-,?,-,-
COc1ccccc1N1C(=O)CC(Nc2ccc(N3CCOCC3)cc2)C1=O (stereo not drawn),-,?,-,.,20µM,-
Cc1cccc(-c2nc3c(c(SCC(=O)N4CCOCC4)n2)Cc2c(CO)cnc(C)c2O3)c1,-,5.86µM,-,-,22.4µM,-
COc1ccccc1N1CCN(C(=O)c2cc3c(=O)n(C)c4ccccc4c3s2)CC1,-,.,.,.,-,.
COc1ccc(NC(=O)CN2CCN(S(=O)(=O)c3cccs3)CC2)cc1Cl,?,?,-,11.7µM,-,-
O=C(N/N=C/c1ccc2nccnc2c1)c1ccc(Br)cc1,?,?,-,-,-,-
SMILES,AmpC inh detg,Pf growth 48h,SARS PLP yeast,Pf growth 96h,Sm TGR block,AmpC inh no detg
O=[N+]([O-])c1c2ccccc2cc2ccccc12,-,2.6µM,-,?,-,-
COCCn1c(SCC(=O)Nc2ccc(Br)cc2)nc2c([nH]c3ccccc32)c1=O,-,.,.,.,-,.
O=C(Nc1cccc(Cl)c1)O/N=C\c1ccncc1,-,-,-,-,-,-
CN(C)c1cccc2c1c(NC(=O)Nc1ccc(F)cc1F)nn2C,-,-,-,?,-,-
CCOc1ccc(CNC(=O)CCS(=O)(=O)Cc2ccccc2C)cc1OC,-,?,-,9.28µM,-,-
O=C(Nc1ccc(Cl)cc1)N(Cc1nc2ccccc2c(=O)[nH]1)Cc1cccs1,-,15µM,-,3.3µM,-,-
N#CC1=C(SCC(=O)NCc2ccccc2)NC(=O)CC1c1ccco1 (stereo not drawn),-,-,-,-,40µM,?
Oc1ccc(-c2nc3ccccn3c2NCc2ccc3c(c2)OCO3)cc1,-,-,-,?,-,-
O=C1c2ccccc2C(=O)N1c1nc(-c2cccs2)cs1,-,-,-,15µM,-,-
COCCCn1c2nc3ccccc3nc2c2c(=O)n(Cc3ccc(Cl)cc3)cnc21,?,?,-,-,-,-
Cc1ccc(C(=O)N/N=C/c2ccc(-c3cccc(C(F)(F)F)c3)o2)cn1,-,-,-,-,-,-
COc1ccc(/C=N/n2cnc3c(sc(=S)n3-c3ccccc3)c2=O)cc1,-,-,-,-,-,-
O=C(CCCl)Nc1nc2c(s1)CCc1ccccc1-2,-,?,-,2.1µM,-,-
CCc1cccc(CC)c1NC(=S)NCCc1ccc(O)c(O)c1,-,?,-,?,?,-
S=C(NC1CCCCC1)N1CCN(c2ncccn2)CC1,-,-,-,-,-,-
COc1ccc(NC2CC(=O)N(c3ccccc3)C2=O)cc1 (stereo not drawn),-,.,-,.,?,-
C=CCSc1nnc(N2C(=O)C(O)=C(C(=O)c3ccco3)C2c2ccccc2F)s1 (stereo not drawn),-,-,-,-,11µM,-
CSc1ncc(C(=O)NCc2ccc(C)cc2)c(-c2ccccc2)n1,-,.,.,.,-,.
COc1cc(/C=C2\CC/C(=C\c3cc(OC)c(O)c(OC)c3)C2=O)cc(OC)c1O,?,?,-,6.6µM,28µM,-
CC(=O)c1ccc(-c2cccc([C@H]3[C@@H]4C=CC[C@@H](C)[C@@H]4C(=O)N3Cc3ccccc3)c2)cc1,.,.,-,.,.,-
CCCCOc1ccc(C(=O)NNC(=S)NC(=O)CC)cc1,-,6.57µM,-,?,-,-
O=c1c2ccccc2nnn1CSc1nnc(-c2ccco2)o1,-,-,?,1.17µM,-,-
COc1cc(Br)c(-c2sc(Nc3ccccc3)n[n+]2-c2ccc(F)cc2)cc1OC,?,1.9µM,-,3.7µM,-,-
CCc1c(C)sc2c1CCN(Cc1cccc(F)c1)C2c1ccccc1 (stereo not drawn),-,.,.,.,-,.
COc1ccc(C(=O)NCC(=O)NCC(=O)OCc2ccc(Br)cc2)cc1,-,-,-,-,-,-
O=C(Cn1c(=O)n(Cc2ccco2)c(=O)c2c3c(sc21)CCCC3)Nc1ccccc1,?,?,-,?,50.1µM,?
O=C(CCC(=O)N1CCOc2ccccc21)Nc1cc(F)ccc1F,-,-,?,?,-,-
COc1ccc(-c2n[nH]c3c2C(c2ccc(OC)c(OC)c2)N(c2ccccc2)C3=O)cc1 (stereo not drawn),-,.,-,0.12µM,-,-
Cc1ccc(O)c(NC(=O)c2onc(C)c2Cl)c1,-,12µM,-,-,-,-

# High-throughput results as filed in PubChem.
